Measurements as given in the supplement of paper PMC11732987, “Enantioselective OTUD7B fragment discovery through chemoproteomics screening and high-throughput optimisation” (Communications Chemistry, 2025).

Columns and labels:
Test in all cases: log2 ratio of Biotin-Ahx-Ub-VS probe labelling (fragment/DMSO); higher = less target engagement (more negative = stronger competition), active = hit call of the paper (q ≤ 0.05, log2 ratio ≤ -1)
Details in all cases: compound concentration: 200 uM; treatment time: 3 h
USP42 = target: T1, USP42 (UniProt Q9H9J4)
T1 sequence (whole entry): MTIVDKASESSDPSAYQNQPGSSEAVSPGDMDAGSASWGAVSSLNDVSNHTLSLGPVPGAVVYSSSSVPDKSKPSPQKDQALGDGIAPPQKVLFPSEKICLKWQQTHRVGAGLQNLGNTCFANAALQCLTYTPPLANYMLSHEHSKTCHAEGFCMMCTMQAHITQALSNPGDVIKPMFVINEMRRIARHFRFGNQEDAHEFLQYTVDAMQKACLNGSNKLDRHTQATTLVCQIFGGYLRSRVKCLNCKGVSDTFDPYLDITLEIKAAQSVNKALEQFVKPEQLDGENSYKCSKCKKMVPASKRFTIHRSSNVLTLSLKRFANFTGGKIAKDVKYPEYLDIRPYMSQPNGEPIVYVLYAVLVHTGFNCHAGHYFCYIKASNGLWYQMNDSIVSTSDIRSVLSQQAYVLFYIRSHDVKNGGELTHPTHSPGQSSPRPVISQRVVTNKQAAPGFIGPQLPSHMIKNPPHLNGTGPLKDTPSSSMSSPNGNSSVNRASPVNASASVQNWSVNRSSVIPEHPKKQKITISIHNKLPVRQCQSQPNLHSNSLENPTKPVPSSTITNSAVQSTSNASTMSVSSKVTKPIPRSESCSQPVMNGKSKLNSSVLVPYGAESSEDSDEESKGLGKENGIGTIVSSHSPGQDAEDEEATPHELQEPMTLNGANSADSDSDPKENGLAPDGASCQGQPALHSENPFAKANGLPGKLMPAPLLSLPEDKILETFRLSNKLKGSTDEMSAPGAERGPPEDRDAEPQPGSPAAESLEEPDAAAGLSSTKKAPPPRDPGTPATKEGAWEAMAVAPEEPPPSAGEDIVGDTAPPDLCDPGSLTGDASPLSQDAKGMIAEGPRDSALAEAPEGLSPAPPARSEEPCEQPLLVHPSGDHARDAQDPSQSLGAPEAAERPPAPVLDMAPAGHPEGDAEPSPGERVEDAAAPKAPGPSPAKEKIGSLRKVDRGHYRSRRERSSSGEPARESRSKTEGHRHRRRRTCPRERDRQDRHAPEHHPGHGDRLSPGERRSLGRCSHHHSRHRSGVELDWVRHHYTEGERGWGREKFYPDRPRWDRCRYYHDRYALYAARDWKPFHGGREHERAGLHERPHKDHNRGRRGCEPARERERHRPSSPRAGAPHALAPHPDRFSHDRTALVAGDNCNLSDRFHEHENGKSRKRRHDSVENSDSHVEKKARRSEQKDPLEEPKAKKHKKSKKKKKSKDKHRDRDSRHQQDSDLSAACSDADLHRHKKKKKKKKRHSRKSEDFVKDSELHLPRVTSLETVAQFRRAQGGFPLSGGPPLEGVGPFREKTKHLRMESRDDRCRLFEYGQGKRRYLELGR
How it was run: (§1)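 Fragment (200 µM) or vehicle was incubated for 3 h with triplicate HEK293T lysate samples of 495 µg, which were then treated with Biotin-Ahx-Ub-VS at 0.5 µM final for 1 h. Labelled DUBs were enriched on NeutrAvidin, digested with LysC and trypsin, and analysed by diaPASEF LC-MS/MS. Values are average log2 fragment/vehicle ratios from an unpaired t-test on global-median-normalised Spectronaut label-free quantities, using proteins with ≥2 unique peptides.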

USP46 = USP46 (UniProt P62068)
Sequence of USP46 (P62068 whole entry): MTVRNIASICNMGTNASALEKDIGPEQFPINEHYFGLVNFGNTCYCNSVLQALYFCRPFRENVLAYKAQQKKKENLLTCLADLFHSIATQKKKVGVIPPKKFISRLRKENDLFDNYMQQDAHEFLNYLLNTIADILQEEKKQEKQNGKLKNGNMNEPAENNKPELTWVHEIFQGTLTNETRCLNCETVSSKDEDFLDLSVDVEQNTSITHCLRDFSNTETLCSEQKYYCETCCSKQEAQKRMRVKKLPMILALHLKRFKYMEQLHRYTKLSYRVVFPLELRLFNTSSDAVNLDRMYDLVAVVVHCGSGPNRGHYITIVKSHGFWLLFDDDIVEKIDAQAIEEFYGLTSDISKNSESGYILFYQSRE
How it was run: as §1

USP47 = target: T2, USP47 (UniProt Q96K76)
T2 sequence (whole entry): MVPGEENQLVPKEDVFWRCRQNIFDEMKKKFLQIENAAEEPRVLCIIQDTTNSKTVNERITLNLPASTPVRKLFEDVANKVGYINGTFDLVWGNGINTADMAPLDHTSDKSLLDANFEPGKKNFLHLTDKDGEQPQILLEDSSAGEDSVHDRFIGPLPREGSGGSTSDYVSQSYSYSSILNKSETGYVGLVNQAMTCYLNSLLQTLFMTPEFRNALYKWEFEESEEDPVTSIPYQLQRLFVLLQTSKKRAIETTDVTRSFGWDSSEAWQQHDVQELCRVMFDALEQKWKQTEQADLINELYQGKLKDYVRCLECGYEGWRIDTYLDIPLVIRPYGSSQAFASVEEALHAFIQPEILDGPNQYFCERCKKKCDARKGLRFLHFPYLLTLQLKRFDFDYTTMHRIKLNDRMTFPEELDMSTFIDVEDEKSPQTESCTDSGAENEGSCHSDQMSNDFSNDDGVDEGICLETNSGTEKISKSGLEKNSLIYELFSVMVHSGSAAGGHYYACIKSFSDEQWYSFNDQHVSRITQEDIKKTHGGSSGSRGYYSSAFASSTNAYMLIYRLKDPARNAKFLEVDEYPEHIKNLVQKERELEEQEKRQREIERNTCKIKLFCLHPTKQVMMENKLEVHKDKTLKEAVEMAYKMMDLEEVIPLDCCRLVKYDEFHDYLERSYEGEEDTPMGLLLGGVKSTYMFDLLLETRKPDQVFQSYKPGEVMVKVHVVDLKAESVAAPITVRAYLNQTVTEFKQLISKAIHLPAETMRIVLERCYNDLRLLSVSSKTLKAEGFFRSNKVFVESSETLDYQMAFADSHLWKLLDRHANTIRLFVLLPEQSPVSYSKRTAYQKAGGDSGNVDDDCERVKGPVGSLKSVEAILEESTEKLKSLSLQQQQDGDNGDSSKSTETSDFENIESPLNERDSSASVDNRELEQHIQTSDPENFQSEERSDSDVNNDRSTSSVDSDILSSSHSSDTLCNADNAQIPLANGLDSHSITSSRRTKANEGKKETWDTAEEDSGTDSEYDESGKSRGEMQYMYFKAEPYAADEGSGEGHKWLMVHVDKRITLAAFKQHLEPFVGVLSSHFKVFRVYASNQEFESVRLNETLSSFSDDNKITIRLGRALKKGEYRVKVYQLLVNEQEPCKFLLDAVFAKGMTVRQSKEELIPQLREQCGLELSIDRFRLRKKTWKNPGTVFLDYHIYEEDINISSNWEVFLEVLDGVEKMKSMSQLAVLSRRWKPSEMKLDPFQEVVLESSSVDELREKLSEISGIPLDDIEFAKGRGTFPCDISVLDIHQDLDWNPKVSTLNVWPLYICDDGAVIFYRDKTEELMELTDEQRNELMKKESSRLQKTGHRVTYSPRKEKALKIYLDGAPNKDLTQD
How it was run: as §1

USP48 = target: T3, USP48 (UniProt Q86UV5)
T3 sequence (whole entry): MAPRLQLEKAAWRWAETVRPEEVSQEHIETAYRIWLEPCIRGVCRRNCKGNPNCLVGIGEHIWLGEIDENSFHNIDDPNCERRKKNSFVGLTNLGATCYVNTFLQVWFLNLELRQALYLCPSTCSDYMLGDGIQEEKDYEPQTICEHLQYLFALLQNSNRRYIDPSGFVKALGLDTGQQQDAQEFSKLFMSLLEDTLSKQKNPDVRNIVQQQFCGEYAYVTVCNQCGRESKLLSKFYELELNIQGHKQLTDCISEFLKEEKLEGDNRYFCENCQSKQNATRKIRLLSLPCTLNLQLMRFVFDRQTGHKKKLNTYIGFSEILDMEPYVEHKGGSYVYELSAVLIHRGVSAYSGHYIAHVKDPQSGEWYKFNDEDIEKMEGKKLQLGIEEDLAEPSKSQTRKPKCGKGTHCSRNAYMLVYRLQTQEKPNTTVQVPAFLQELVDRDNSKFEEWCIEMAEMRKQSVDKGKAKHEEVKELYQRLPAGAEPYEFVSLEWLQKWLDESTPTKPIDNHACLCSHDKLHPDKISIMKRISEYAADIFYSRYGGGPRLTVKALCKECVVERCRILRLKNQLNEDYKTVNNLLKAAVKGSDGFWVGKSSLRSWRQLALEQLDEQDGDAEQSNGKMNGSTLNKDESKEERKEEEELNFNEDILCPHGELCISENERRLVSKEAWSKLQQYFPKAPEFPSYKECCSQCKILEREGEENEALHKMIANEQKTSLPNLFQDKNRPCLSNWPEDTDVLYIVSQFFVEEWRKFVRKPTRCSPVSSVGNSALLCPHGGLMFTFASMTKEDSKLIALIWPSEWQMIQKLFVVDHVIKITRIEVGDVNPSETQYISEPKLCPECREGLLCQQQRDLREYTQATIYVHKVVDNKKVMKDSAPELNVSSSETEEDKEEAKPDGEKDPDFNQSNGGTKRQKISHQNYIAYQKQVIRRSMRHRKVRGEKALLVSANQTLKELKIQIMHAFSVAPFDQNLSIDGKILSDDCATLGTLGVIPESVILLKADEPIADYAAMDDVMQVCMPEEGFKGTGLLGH
How it was run: as §1

USP5 = target: T4, USP5 (UniProt P45974)
T4 sequence (whole entry): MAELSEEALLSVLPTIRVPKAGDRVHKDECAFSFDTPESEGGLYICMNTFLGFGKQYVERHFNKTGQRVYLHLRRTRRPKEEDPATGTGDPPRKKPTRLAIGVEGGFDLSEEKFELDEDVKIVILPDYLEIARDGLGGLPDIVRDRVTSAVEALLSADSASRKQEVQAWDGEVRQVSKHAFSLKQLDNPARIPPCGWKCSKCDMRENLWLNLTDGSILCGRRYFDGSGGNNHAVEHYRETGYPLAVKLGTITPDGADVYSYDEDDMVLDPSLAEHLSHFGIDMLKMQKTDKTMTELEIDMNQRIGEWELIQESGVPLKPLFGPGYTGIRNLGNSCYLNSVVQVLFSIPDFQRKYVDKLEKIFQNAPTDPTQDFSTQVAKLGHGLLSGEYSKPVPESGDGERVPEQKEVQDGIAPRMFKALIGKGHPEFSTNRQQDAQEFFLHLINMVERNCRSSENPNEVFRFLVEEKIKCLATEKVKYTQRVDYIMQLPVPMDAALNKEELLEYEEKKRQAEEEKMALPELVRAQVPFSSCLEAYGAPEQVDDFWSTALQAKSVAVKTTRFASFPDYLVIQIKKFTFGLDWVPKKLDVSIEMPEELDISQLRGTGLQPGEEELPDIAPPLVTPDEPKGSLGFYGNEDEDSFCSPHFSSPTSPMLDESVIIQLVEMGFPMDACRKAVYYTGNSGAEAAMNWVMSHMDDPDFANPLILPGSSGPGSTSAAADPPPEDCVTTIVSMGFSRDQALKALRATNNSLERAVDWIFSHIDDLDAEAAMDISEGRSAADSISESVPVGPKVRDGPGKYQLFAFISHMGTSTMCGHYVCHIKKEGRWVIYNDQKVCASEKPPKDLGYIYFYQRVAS
How it was run: as §1

USP54 = USP54 (UniProt Q70EL1)
Sequence of USP54 (Q70EL1 whole entry): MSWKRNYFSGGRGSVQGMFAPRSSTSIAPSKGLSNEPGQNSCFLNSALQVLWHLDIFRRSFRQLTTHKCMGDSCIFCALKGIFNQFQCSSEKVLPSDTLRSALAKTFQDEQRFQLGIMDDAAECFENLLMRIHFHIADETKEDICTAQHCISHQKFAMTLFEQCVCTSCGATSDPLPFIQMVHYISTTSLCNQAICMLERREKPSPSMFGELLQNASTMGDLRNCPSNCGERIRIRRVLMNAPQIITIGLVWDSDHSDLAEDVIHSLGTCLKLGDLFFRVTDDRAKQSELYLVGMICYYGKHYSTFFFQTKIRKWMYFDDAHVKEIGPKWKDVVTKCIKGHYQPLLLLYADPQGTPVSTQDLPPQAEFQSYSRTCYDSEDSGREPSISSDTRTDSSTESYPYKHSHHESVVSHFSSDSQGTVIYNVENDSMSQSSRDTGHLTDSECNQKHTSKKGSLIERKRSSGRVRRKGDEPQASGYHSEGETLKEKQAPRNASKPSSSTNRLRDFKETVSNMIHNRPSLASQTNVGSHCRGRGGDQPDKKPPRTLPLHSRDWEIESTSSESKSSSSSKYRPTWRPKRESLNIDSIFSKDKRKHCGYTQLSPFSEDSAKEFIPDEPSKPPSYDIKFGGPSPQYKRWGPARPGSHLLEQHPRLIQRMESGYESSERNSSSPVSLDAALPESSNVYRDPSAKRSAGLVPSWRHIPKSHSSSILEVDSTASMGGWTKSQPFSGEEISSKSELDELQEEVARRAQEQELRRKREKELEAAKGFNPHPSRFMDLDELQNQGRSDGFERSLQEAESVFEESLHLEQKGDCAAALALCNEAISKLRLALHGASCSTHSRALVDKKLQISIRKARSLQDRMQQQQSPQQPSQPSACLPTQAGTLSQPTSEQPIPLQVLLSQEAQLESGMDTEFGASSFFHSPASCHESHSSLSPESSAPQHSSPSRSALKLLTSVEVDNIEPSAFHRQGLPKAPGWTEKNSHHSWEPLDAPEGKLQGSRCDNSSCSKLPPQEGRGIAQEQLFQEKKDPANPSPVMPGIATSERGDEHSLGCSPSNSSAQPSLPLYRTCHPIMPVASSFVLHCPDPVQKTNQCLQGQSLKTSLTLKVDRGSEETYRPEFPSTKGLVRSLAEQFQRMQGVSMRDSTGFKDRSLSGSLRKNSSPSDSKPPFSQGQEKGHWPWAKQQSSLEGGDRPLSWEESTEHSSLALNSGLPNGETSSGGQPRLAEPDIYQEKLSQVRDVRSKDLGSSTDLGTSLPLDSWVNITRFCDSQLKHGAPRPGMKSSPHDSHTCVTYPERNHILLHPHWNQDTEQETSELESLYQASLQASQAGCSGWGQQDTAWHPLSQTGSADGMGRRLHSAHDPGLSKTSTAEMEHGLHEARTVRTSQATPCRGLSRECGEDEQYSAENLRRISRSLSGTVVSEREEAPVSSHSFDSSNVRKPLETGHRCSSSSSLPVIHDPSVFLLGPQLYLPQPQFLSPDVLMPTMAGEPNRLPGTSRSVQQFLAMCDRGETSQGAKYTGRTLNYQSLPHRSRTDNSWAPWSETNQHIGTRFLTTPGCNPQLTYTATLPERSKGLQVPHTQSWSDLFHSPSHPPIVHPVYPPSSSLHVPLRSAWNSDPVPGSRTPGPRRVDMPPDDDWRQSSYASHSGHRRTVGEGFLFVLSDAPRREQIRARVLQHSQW
How it was run: as §1

USP7 = USP7 (UniProt Q93009)
Sequence of USP7 (Q93009 whole entry, looked up): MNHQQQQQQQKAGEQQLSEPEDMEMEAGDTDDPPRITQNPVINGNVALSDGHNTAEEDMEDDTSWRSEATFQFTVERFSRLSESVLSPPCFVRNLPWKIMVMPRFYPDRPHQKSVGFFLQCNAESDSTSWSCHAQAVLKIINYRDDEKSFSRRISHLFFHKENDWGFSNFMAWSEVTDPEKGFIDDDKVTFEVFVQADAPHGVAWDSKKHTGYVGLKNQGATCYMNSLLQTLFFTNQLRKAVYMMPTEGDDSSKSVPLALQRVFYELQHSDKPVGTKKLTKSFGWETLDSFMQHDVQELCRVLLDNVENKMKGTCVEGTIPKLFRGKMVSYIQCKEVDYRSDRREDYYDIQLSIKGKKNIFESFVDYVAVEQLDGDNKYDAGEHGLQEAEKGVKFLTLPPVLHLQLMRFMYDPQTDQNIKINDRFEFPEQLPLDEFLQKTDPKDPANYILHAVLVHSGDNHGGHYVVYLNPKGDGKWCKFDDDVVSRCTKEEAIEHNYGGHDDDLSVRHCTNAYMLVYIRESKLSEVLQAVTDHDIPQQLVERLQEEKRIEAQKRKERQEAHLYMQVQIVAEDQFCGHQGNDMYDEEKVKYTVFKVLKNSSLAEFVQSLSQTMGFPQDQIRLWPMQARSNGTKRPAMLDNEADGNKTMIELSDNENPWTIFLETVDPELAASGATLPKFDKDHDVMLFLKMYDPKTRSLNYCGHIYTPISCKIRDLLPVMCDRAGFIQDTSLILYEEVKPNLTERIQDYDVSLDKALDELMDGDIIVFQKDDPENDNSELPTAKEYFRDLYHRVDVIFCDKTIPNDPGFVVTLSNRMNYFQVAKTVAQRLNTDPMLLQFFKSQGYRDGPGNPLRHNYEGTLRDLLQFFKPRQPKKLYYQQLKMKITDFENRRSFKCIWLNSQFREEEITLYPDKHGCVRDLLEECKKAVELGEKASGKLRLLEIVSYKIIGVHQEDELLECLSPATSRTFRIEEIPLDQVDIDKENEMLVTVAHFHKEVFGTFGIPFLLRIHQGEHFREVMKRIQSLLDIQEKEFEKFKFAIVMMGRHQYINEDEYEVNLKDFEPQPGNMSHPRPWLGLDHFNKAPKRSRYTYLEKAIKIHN
How it was run: as §1

USP8 = target: T5, USP8 (UniProt P40818)
T5 sequence (whole entry): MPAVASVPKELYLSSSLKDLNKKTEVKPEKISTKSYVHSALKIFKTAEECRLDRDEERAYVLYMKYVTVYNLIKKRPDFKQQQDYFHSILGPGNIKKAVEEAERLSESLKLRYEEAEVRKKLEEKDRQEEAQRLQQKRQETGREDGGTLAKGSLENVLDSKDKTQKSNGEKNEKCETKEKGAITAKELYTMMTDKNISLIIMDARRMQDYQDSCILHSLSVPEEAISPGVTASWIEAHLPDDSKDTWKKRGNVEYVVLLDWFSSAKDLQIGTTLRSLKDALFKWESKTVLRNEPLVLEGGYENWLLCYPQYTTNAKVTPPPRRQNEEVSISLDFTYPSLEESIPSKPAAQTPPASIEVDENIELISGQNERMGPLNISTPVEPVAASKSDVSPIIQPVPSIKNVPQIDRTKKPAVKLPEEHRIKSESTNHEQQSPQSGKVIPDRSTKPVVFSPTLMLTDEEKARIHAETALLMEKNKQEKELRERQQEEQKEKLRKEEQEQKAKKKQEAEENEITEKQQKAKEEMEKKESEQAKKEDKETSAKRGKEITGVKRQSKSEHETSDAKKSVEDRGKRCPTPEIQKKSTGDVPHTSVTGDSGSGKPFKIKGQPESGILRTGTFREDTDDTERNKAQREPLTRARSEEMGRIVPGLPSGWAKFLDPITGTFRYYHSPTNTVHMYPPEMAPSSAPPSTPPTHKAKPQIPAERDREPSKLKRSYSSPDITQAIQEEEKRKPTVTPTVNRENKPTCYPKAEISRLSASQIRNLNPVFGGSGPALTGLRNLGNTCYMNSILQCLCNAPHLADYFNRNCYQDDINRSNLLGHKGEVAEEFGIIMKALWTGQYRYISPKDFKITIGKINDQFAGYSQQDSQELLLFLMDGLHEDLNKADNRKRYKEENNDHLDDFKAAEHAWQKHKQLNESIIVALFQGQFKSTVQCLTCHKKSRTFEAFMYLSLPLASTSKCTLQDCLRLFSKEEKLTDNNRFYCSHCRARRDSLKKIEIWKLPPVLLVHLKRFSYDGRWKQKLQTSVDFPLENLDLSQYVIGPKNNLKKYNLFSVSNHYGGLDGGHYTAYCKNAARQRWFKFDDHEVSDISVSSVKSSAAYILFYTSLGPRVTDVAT
How it was run: as §1

Measured: log2 ratio of Biotin-Ahx-Ub-VS probe labelling

Cc1nc(CNC(=O)CCl)c2ccccn12.Cl
inactive: USP42 0.298 | USP46 0.0871 | USP47 -0.0462 | USP48 0.164 | USP5 0.133 | USP54 -0.0547 | USP7 -0.157 | USP8 -0.312
